Screening data deposited in PubChem by several laboratories.
In the library only some 4.6% were active in any assay of this set; here they are far more common.
ABHD5 PLIN5 PPI: inhibitors of human ABHD5-perilipin-5 interaction | Split G. princeps luciferase complementation, luminescence, 4 h | inhibition, % at 4 µM | 360,000 compounds, 0.78% hits;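 active = inhibition above the mean inhibition across every tested compound plus 3 SD, cut at about 22% in these data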;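 also: 0% = DMSO only wells and the 100% control is not disclosed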
HIF-2a inh: HIF-2a inhibition; 786-0 RCC cells HIF-2a reporter, luciferase luminescence, overnight; inhibition, % at 18.8 µM; 360,000 compounds, 0.72% hits;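 active = inhibition of the luminescence signal of 40% or more relative to plate controls, in a single-dose primary screen at 18.75 µM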
KKLEB tox: CF airway cell cytotoxicity counter-screen; KKLEB CF airway cells viability, ATPlite luminescence, overnight; active compounds read low; cells stimulated with P. aeruginosa culture filtrate; activity change (cytotoxicity), % at 5 µM; 360,000 compounds, 0.36% hits;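 active = corrected activity change at or below -50% at 5 µM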
CF NFkB block: cystic fibrosis NF-kB activation inhibition. KKLEB NF-kB-GFP reporter, PAF-induced, GFP fluorescence overnight. inhibition, % at 5 µM. 360,000 compounds, 0.86% hits;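 active = at least 50% inhibition at 5 µM, scaled per plate between neutral and stimulator controls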;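 also: PAF is a Pseudomonas aeruginosa culture filtrate used as stimulus; plate controls were PAF-stimulated DMSO wells for no effect and unstimulated DMSO wells for full effect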
Peg3 promoter: reduces Peg3 promoter-driven luciferase expression in HeLa; HeLa PEG-Prom luciferase reporter, luminescence, overnight; inhibition, % at 20 µM; 360,000 compounds, 1.7% hits; AID 588405;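 active = inhibition of at least 50% at 20 µM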
Mdm2-MdmX inh: human Mdm2/MdmX binding inhibition; 330,000 compounds, 3% hits; SaOS-2 split-luciferase Mdm2/MdmX complementation, luminescence; inhibition, % at 8 µM;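 active = inhibition of at least 50% at 8 µM in the primary screen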
Target sequence (O15151 whole entry, looked up): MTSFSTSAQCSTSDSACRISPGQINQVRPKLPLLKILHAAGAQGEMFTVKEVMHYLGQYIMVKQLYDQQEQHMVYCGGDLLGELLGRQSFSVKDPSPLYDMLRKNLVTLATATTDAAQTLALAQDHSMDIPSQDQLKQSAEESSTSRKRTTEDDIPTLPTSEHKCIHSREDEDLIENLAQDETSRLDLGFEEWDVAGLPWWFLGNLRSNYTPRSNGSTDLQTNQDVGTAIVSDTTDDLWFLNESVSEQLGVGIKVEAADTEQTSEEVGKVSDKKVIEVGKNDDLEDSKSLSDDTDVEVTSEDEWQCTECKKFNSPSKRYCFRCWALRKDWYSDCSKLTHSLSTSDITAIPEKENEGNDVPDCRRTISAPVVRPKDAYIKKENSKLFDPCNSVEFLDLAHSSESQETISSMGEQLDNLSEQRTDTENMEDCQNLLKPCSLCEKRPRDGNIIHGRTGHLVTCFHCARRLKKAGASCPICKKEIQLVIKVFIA
Target sequence (Q00987 whole entry, looked up): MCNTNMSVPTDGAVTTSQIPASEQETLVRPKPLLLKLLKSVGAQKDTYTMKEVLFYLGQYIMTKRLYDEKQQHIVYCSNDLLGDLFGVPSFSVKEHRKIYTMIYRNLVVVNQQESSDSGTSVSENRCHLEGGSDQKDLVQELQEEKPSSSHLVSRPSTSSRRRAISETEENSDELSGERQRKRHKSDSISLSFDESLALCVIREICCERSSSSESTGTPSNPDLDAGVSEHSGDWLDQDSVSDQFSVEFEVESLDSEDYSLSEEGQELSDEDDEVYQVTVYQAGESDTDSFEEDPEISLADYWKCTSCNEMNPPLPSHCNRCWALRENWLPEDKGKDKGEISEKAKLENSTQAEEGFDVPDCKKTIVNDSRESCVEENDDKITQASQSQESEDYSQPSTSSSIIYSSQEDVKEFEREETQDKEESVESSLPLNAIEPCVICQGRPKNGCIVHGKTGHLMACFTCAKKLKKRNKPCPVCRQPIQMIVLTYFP
Active calls of the source: *; nt = not tested or not shown.

SMILES	ABHD5 PLIN5 PPI	HIF-2a inh	KKLEB tox	CF NFkB block	Peg3 promoter	Mdm2-MdmX inh
CC1(C)Cc2c(c(N3CCOCC3)nc3snc(Br)c23)CO1	-14	29	-24	31	92*	20
O=[N+]([O-])c1cccc(C2CC(c3ccccc3)=NN2c2ccccc2)c1 (stereo not drawn)	8	-31	8	-2	9	13
O=C(CSc1c2c(nc3ccc(Cl)cc13)CCCC2)N1CCN(C(=O)c2ccco2)CC1	22	3	-12	54*	26	nt
COc1cccc(NC(=O)CN(C)C(=O)c2cccc(S(=O)(=O)Nc3ccccc3OC)c2)c1	5	11	-8	-22	9	4
Cc1cc(C)c2c(NC(=O)CCl)nn(C)c2n1	-2	10	-17	17	52*	3
COc1ccc(CCNS(=O)(=O)c2ccc(C3CNC(=O)C3)cc2)cc1OC (stereo not drawn)	0	6	8	-1	-3	2
CCOc1ccccc1/C=C/C(=O)N1CCN(C(=O)c2ccco2)CC1	10	-1	-7	24	-5	7
O=C(O)CCCCNCc1ccccc1	2	-4	1	4	4	5
O=C(O)CSc1cc(NS(=O)(=O)c2cccc([N+](=O)[O-])c2)c2ccccc2c1O	-8	15	-7	72*	3	nt
Cn1c(=S)oc2ccccc21	6	16	12	-17	6	18
CC12C=CC(=O)C=C1CCC1C3CCC(O)(C(=O)CO)C3(C)CC3OC312 (stereo not drawn)	0	24	10	-3	13	-10
N#Cc1ccccc1NC(=O)CN(Cc1ccccc1)Cc1ccccc1	-3	8	4	-10	25	21
COc1cccc2oc3cc(C#CC4(O)CCCCC4)ccc3c(=O)c12	1	-144	-34	1	-95	13
COC(=O)C1=CN(c2ccc(C(C)(C)C)cc2)C(N)=C(C#N)C1c1cccc2ccccc12 (stereo not drawn)	-2	-10	nt	nt	nt	nt
CC1(C(=O)Nc2cccc(Oc3ccccc3)c2)CCN1Cc1cc2ccccc2o1 (stereo not drawn)	-7	6	-1	-5	17	nt
COc1cc(CCNC2=CC(=O)c3ncccc3C2=O)ccc1O	-4	39	-2	78*	27	nt
C=CCSC1=NC(=O)/C(=C/c2cccs2)S1	7	-31	-25	1	53*	nt
CCc1ccc(OC2(C)CCN(Cc3ccc4c(c3)OCCO4)C2)cc1 (stereo not drawn)	2	11	12	-18	5	nt
Cc1ccc(-c2nnc(SCC(=O)N/N=C/c3ccc(C)s3)n2-c2ccccc2)cc1	-4	13	1	14	65*	49
O=C1N(c2ccccc2)C[C@@H]2C[C@@H](c3cccs3)N3CCC[C@@]123	-3	-3	13	-3	73*	-10
COc1ccc(CC2C(=O)NC(C)C(=O)N(C)C3Cc4ccc(cc4)Oc4cc(ccc4O)CC(C(=O)NC(C)C(=O)NC(C)C(=O)N2C)N(C)C3=O)cc1 (stereo not drawn)	-8	82*	-45	88*	97*	nt
O=C(O)CC1NC(=S)N(Cc2ccccc2)C1=O (stereo not drawn)	11	3	-4	27	52*	nt
CN(C)S(=O)(=O)c1ccc(C(=O)/C=C/c2cccnc2)cc1	15	27	7	12	100*	30
OC[C@@H]1CN(Cc2ccccc2)C[C@H](n2ccc3c(N4CCCC4)ncnc32)O1	-6	5	10	-41	12	nt
CC(Cc1ccccc1)N1CCCC1=O (stereo not drawn)	-10	9	12	-16	-8	nt
SMILES	ABHD5 PLIN5 PPI	HIF-2a inh	KKLEB tox	CF NFkB block	Peg3 promoter	Mdm2-MdmX inh
O=C(NCCOc1ccccc1Cl)c1ccc2c(c1)S(=O)(=O)c1cc(Cl)ccc1C2=O	3	7	5	-11	12	3
CCOc1ccc(Cl)cc1S(=O)(=O)n1cnc2ccccc21	5	21	-32	6	25	37
C#CCOCCOCCOCCNc1nc(N2CCN(C(=O)CCCCCCCCCCNC(=O)[C@H]([C@@H](C)CC)n3cc(CCCCN=C(N)N)nn3)CC2)nc(N2CCN(C(=O)CCCCCCCCCCNC(=O)[C@H](CO)n3cc(CCCCCN)nn3)CC2)n1	47*	0	10	8	28	4
CCOc1ccc(-c2nnn(CC(=O)Nc3cc(OC)cc(OC)c3)n2)cc1OCC	1	11	-25	15	26	13
FC(F)(F)c1cc(-c2ccccc2)nc(N2CCCCCC2)n1	1	5	11	2	12	26
C#CCOCCOCCOCCNc1nc(N2CCN(C(=O)CCCCCCCCCCNC(=O)[C@@H](CCC(=O)O)n3cc(CCCCCN)nn3)CC2)nc(N2CCN(C(=O)CCCCCCCCCCNC(=O)[C@H]([C@@H](C)CC)n3cc(CCCCCN)nn3)CC2)n1	51*	-17	19	0	-40	-12
O=C1NC(=O)c2c(Br)c(Br)c(Br)c(Br)c21	6	16	5	-10	21	nt
